Records with an inconclusive call do not appear. Values without a mark were called inactive. Calls of active or inactive are those of the source. Calls follow the shape of the dose curve; as a rule, active = well fitted curve in the direction sought with a large enough effect; inconclusive = small, poorly fitted or top-dose-only effect, or another doubt; inactive = no such curve, though single readings can be large; an effect the other way counts as inactive or inconclusive.
test: BET inhibitor-based combinations targeting novel dependencies in MECOM-rearranged (r) AML: OCI-AML3 cell line (AID 2202232); settings: CellTiter-Glo luminescence, 48 h; Potency: OCI-AML3 viability; series mostly up to 46 µM; viability (% of control): at the top concentration; also: nearly all actives have a fitted effect of over 35% in size;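 as to viability (% of control): plate controls were DMSO vehicle wells for no effect and wells without cells for full effect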
Outline: (§1)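 Luminescent ATP readout (CellTiter-Glo) after 48 hr drug exposure gives viability. Curves span 11 concentrations and are normalized to DMSO and empty wells. Activity is reported as area under the curve and its Z-transform within each cell line.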
Potency is read from the fitted curve at half-maximal effect.

Row | SMILES | viability (% of control) | Potency
1 | O=P1(N(CCCl)CCCl)NCCCO1 (centres undefined) | 113% | –
2 | O=c1[nH]c2ccccc2n1CCCN1CCC(n2c(=O)[nH]c3cc(Cl)ccc32)CC1 | 103% | –
3 | O=C(O)c1nn(Cc2ccc(Cl)cc2Cl)c2ccccc12 | 100% | –
4 | COC[C@H]1OC(=O)c2coc3c2[C@@]1(C)C1=C(C3=O)C2CCC(=O)[C@@]2(C)C[C@H]1OC(C)=O (some centres undefined) | – | 7.42 µM (active)
5 | CC(=O)c1c(O)c(C)c(O)c(Cc2c(O)c3c(c(C(=O)/C=C/c4ccccc4)c2O)OC(C)(C)C=C3)c1O | 58.4% | –

test: BET inhibitor-based combinations targeting novel dependencies in MECOM-rearranged (r) AML: MV-4-11 cell line (AID 2202233); settings: MV-4-11 AML viability, CellTiter-Glo luminescence, 48 h; series mostly up to 46 µM; viability, % of control: at the top concentration; also: nearly all actives have a fitted effect of over 45% in size;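 as to viability, % of control: plate controls were DMSO for no effect and blank wells for full effect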
Outline: (§2)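 Luminescent ATP readout (CellTiter-Glo, 15 min at room temperature) after 48 hr drug exposure gave viability. Dose-response curves, normalized to DMSO and empty-well controls, were summarized as area under the curve and its mean-centred Z-score.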

Row | SMILES | Potency | viability, % of control
6 | Cn1c(CCCC(=O)O)nc2cc(N(CCCl)CCCl)ccc21 | 10.5 µM (active) | –
7 | COc1ccc(C(=O)N2CCCC2=O)cc1 | – | 140%
8 | O=C(O)c1nn(Cc2ccc(Cl)cc2Cl)c2ccccc12 | – | 107%
9 | COC[C@H]1OC(=O)c2coc3c2[C@@]1(C)C1=C(C3=O)C2CCC(=O)[C@@]2(C)C[C@H]1OC(C)=O (some centres undefined) | 5.25 µM (active) | –
10 | CC[C@@]1(O)C(=O)OCc2c1cc1n(c2=O)Cc2cc3ccccc3nc2-1 | 0.0074 µM (active) | –
11 | CC(=O)c1c(O)c(C)c(O)c(Cc2c(O)c3c(c(C(=O)/C=C/c4ccccc4)c2O)OC(C)(C)C=C3)c1O | – | 34.7%

test: BET inhibitor-based combinations targeting novel dependencies in MECOM-rearranged (r) AML: HNT-34 cell line (AID 2202234); settings: HNT-34 AML viability, CellTiter-Glo luminescence, 48 h; series mostly up to 46 µM; viability (% of control): at the top concentration; also: nearly all actives have a fitted effect of over 35% in size;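 as to viability (% of control): plate controls were vehicle wells for no effect and cell-free wells for full effect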
Outline: as §2

Row | SMILES | Potency | viability (% of control)
12 | Cn1c(CCCC(=O)O)nc2cc(N(CCCl)CCCl)ccc21 | 14.8 µM (active) | –
13 | O=P1(N(CCCl)CCCl)NCCCO1 (centres undefined) | – | 107%
14 | O=c1[nH]c2ccccc2n1CCCN1CCC(n2c(=O)[nH]c3cc(Cl)ccc32)CC1 | – | 92.2%
15 | CC[C@@]1(O)C(=O)OCc2c1cc1n(c2=O)Cc2cc3ccccc3nc2-1 | 0.0053 µM (active) | –
16 | CC[C@@H](C(N)=O)N1CCCC1=O | – | 102%

test: BET inhibitor-based combinations targeting novel dependencies in MECOM-rearranged (r) AML: UCSD-AML1 cell line (AID 2202235); settings: UCSD-AML1 AML cells viability, CellTiter-Glo, 48 h; series mostly up to 46 µM; viability (% of control): at the top concentration; also: nearly all actives have a fitted effect of over 40% in size;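 as to viability (% of control): plate controls were DMSO vehicle wells for no effect and blank wells for full effect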
Outline: as §2

Row | SMILES | Potency | viability (% of control)
17 | Cn1c(CCCC(=O)O)nc2cc(N(CCCl)CCCl)ccc21 | 18.6 µM (active) | –
18 | O=P1(N(CCCl)CCCl)NCCCO1 (centres undefined) | – | 106%
19 | COc1ccc(C(=O)N2CCCC2=O)cc1 | – | 105%
20 | O=c1[nH]c2ccccc2n1CCCN1CCC(n2c(=O)[nH]c3cc(Cl)ccc32)CC1 | – | 119%
21 | O=C(O)c1nn(Cc2ccc(Cl)cc2Cl)c2ccccc12 | – | 106%
22 | COC[C@H]1OC(=O)c2coc3c2[C@@]1(C)C1=C(C3=O)C2CCC(=O)[C@@]2(C)C[C@H]1OC(C)=O (some centres undefined) | 5.9 µM (active) | –
23 | CC(=O)c1c(O)c(C)c(O)c(Cc2c(O)c3c(c(C(=O)/C=C/c4ccccc4)c2O)OC(C)(C)C=C3)c1O | 4.17 µM (active) | –

test: BET inhibitor-based combinations targeting novel dependencies in MECOM-rearranged (r) AML: AML-191 cell line (AID 2202236; also: nearly all actives have a fitted effect of over 35% in size;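 as to viability (% of control): plate controls were vehicle wells for no effect and wells without cells for full effect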); settings: AML-191 viability, CellTiter-Glo luminescence, 48 h; series mostly up to 46 µM; viability (% of control): at the top concentration
Outline: as §1

Row | SMILES | Potency | viability (% of control)
24 | Cn1c(CCCC(=O)O)nc2cc(N(CCCl)CCCl)ccc21 | 16.6 µM (active) | –
25 | O=P1(N(CCCl)CCCl)NCCCO1 (centres undefined) | – | 107%
26 | COc1ccc(C(=O)N2CCCC2=O)cc1 | – | 120%
27 | O=C(O)c1nn(Cc2ccc(Cl)cc2Cl)c2ccccc12 | – | 104%
28 | COC[C@H]1OC(=O)c2coc3c2[C@@]1(C)C1=C(C3=O)C2CCC(=O)[C@@]2(C)C[C@H]1OC(C)=O (some centres undefined) | 6.61 µM (active) | –
29 | CC[C@@]1(O)C(=O)OCc2c1cc1n(c2=O)Cc2cc3ccccc3nc2-1 | 0.0209 µM (active) | –
30 | CC[C@@H](C(N)=O)N1CCCC1=O | – | 111%

test: BET inhibitor-based combinations targeting novel dependencies in MECOM-rearranged (r) AML: AML-194 cell line (AID 2202237; also: nearly all actives have a fitted effect of over 40% in size;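 as to viability (% of control): plate controls were vehicle wells for no effect and wells without cells for full effect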); settings: AML-194 (MECOM-r AML) viability, CellTiter-Glo, 48 h; series mostly up to 46 µM; viability (% of control): at the top concentration
Outline: as §1

Row | SMILES | Potency | viability (% of control)
31 | Cn1c(CCCC(=O)O)nc2cc(N(CCCl)CCCl)ccc21 | 20.9 µM (active) | –
32 | COc1ccc(C(=O)N2CCCC2=O)cc1 | – | 120%
33 | CC(=O)c1c(O)c(C)c(O)c(Cc2c(O)c3c(c(C(=O)/C=C/c4ccccc4)c2O)OC(C)(C)C=C3)c1O | – | 78.6%
34 | CC[C@@H](C(N)=O)N1CCCC1=O | – | 103%

Reference: PubChem BioAssay (NCATS)
